Common to all, as to assay: NCI-60 one-dose screen, 48 h (100 = growth as untreated, 0 = no growth, -100 = all killed)
What all share (conditions): 10 µM unless noted

Assay [1] deals with SK-MEL-2 melanoma.
Assay [2] deals with EKVX NSCLC.
The subject of assay [3] is SN12C renal.
Assay [4] deals with UO-31 renal.
For assay [5], the system named is TK-10 renal.
In assay [6] the test system is ACHN renal.
Assay [7] has as its system CAKI-1 renal.
Assay [8] concerns A498 renal.
In assay [9] the test system is CCRF-CEM leukemia.
In assay [10] the test system is MOLT-4 leukemia.
In assay [11] the test system is SR leukemia.
The subject of assay [12] is RPMI-8226 leukemia.
Assay [13] relates to OVCAR-8 ovarian.
In assay [14] the test system is OVCAR-5 ovarian.
For assay [15], the system named is OVCAR-4 ovarian.
In assay [16] the test system is SK-OV-3 ovarian.
Assay [17] has as its system IGROV1 ovarian.
Assay [18] deals with OVCAR-3 ovarian.
In assay [19] the test system is HS 578T breast.
In assay [20] the test system is NCI/ADR-RES ovarian.

About 83,000 compounds went through this panel and 20% of them were active in at least one assay; those are over-represented in the sample as a whole.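 Each cell line was grown in a 96-well plate and treated with one concentration of compound for 48 hours. Values below 10 were considered active.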 Unmarked numbers belong to inactive results. Activity calls are given as the source filed them.

As for `CN1C(=O)NC(Cc2c[nH]c3c(Cl)cccc23)C1=O` (stereo not given), the growth in assay [1] is 106%; in assay [2] it was 118%; in assay [3], 101%; in assay [4] it was 78.5%; in assay [5], 147%; in assay [6] it was 99.3%. Further, the growth in assay [7] was 125%; in assay [8], 106%; in assay [9], 113%; in assay [10] it was 111%; in assay [11], 101%; in assay [12], 119%. Moreover, the growth in [13] is 112%; in assay [14] it was 102%; in assay [15], 101%; in [16] it was 113%; in [17], 108%; in assay [18] it was 90.8%. Also, the growth in [19] was 103%; in [20], 100%.
`CCn1c(Cc2ccccc2Nc2c(Cl)cccc2Cl)nnc1SCC(=O)Nc1cccc(OC)c1`: the growth in [1] was 91.5%; in assay [2], 77.7%; in assay [3], 66.6%; in assay [4], 68.6%; in assay [5], 82.8%; in assay [6] it was 88.7%. The growth is 84.6% in assay [7]; 40.9% in [8]; 73.1% in assay [9]; 54.3% in assay [10]; 87.1% in assay [11]; 63.2% in assay [12]. For the same compound, the growth was 89.8% in assay [13]; 82.9% in assay [14]; 78.7% in assay [15]; 85.4% in assay [16]; 67% in assay [17]; 96% in assay [18]. Besides, the growth in assay [19] was 72%; in assay [20] it was 86.1%.
Take `COc1cnc2c(c1)C(=O)c1c-2n(CCCN2CCNCC2)c(=O)c2cc(Cl)ccc12`: the growth in [1] was 43.9%; in assay [2], 29%; in [3] it was 16.5%; in [4], -59% (active); in [5] it was 47.5%; in [6] it was -100% (active). Further, the growth is 33.1% in assay [7]; 13.6% in [8]; -69.4% (active) in [9]; -54.2% (active) in [10]; -48.7% (active) in assay [11]; -64.9% (active) in [12]. The growth in assay [13] is -58.9% (active); in assay [14], -96.1% (active); in assay [15], 53.4%; in [16], 14.5%; in assay [17], 51.4%; in assay [18] it was -90.5% (active). Moreover, the growth in assay [19] was 66.3%; in [20], 48.1%.
Take `COCc1nc(NS(=O)(=O)c2ccc(N)cc2)nc(C)c1Br`: the growth in assay [1] is 96.6%; in [2] it was 95.9%; in [3], 108%; in [4], 95.4%; in assay [5], 93.1%; in assay [6], 102%. In addition, the growth in [7] was 102%; in assay [8], 118%; in [9], 103%; in assay [10], 103%; in assay [11], 89.3%; in assay [12], 106%. The growth in assay [13] is 110%; in assay [14], 106%; in assay [15] it was 123%; in [16], 96.9%; in assay [17], 103%; in assay [18] it was 112%. Besides, the growth in assay [19] was 112%; in assay [20] it was 104%.
As for `CN(C)CCCn1c(=O)c2cc([N+](=O)[O-])ccc2c2cnc3[nH]ccc3c21`, the growth in assay [1] is 53.7%; in [2] it was 62.2%; in [3] it was 47%; in assay [4], 33.1%; in assay [5] it was 50.5%; in [6], 27.9%. Besides, the growth in assay [7] is 79.5%; in assay [8], 39.5%; in assay [9] it was -26.4% (active); in assay [10], 8.62% (active); in assay [11], -27.6% (active); in assay [12] it was 45.4%. For the same compound, the growth in assay [13] was 35.1%; in assay [14] it was 73.1%; in assay [15], 61%; in [16], 63.8%; in assay [17], 54.9%; in assay [18] it was 68.2%. Besides, the growth in assay [19] is 75.3%; in assay [20], 51.7%.
`CC(C)(C)c1ccc(OC(=O)Nc2ccccc2)cc1`: the growth in assay [1] was 103%; in [2] it was 111%; in assay [3], 100%; in [4], 87%; in assay [5], 98.7%; in assay [6], 102%. For the same compound, the growth in assay [7] is 104%; in assay [8], 97.7%; in assay [9] it was 87.1%; in assay [10], 56.6%; in [11] it was 76.3%; in assay [12] it was 105%. The growth is 105% in assay [13]; 106% in [14]; 113% in [15]; 110% in assay [16]; 107% in assay [17]; 105% in [18]. Moreover, the growth in [19] was 103%; in assay [20], 106%.
In the case of `CS(=O)(=O)c1ccc(C(=O)N/N=C/c2cccc3ccccc23)cc1`, the growth was 47.7% in [1]; 87.4% in assay [2]; 87.4% in assay [3]; 78.5% in assay [4]; 85.1% in assay [5]; 98.5% in [6]. For the same compound, the growth in [7] was 67.2%; in [8] it was 69.1%; in assay [9], 77.6%; in assay [10], 46.8%; in [11] it was 32.5%; in [12] it was 87.7%. Besides, the growth in assay [13] was 83.9%; in [14], 109%; in assay [15] it was 113%; in [16], 78.1%; in assay [17], 63.3%; in assay [18], 67.8%. For the same compound, the growth in [19] is 85.1%; in assay [20] it was 73.5%.
`C=C1C(=O)O[C@H]2[C@H]1CC/C(COC(=O)NCc1ccc(Cn3c(=O)sn(CCCl)c3=O)cc1)=C\CC[C@@]1(C)O[C@@H]21`: the growth was 68.8% in [1]; 83.6% in assay [2]; 82.6% in assay [3]; 79.3% in assay [4]; 11.4% in [5]; 70.3% in assay [6]. For the same compound, the growth in [7] was 48.3%; in [8] it was 98.4%; in assay [9], -3.67% (active); in assay [10], -18.8% (active); in assay [11] it was 5.35% (active); in assay [12], 2.37% (active). For the same compound, the growth in assay [13] was 92.1%; in [14], 109%; in assay [15], 60.6%; in assay [16], 85.3%; in [17], 47.7%; in assay [18] it was -26.2% (active). Also, the growth is 97.1% in assay [19] and 113% in assay [20].

For the origin of these results see PubChem BioAssay (NCI).
